Target: STRADB
Assay: pooled miR-30 sensor sort-seq; sequence = guide strand
Details: shRNA
Also: reference of the scale not given here.

Row | Sequence | sensor-assay potency score (higher = more potent)
1 | TTGATGGCTTGTTATAAGCAGG | -1.06
2 | TACTCCTGTGAATACAGCCATT | -1.43
3 | TTCTACTTGGAGCTCATAGTGA | -0.852
4 | TTCTGTAACAGCATCTGAGTTC | -0.403
5 | TTCTTCATTGCAGTTTTCCAGA | -0.72
6 | TAGATTAGTAATTCTGATGTTT | 0.0372
7 | ATCTTGTTGCAAACAGAGCTGT | -0.583
8 | TCTGACTTCACATTATACCCAT | 0.302

Target: STRBP
Assay: as above
Details: shRNA

Row | Sequence | sensor-assay potency score (higher = more potent)
9 | TTGAGTTTGAAGACACTGTTTC | -0.227
10 | TTTGACTGTATTTAACAGGGTC | 0.301
11 | TTTCGTTTCATCTTCTTGTTGG | 0.788
12 | TAACAGAACCATTCTCTTGGGT | 0.367
13 | TTACACATGATTTTAATCCATT | -0.986
14 | TTACTATCCAGAATTTTCCTTA | 0.368
15 | TTCTTCTCCAATTCGTCCCTAA | 0.053
16 | TTGATATTTCTCTTCTGTGAGT | -0.566
17 | TAAAACTTAAACTTTGAACTGC | 0.571
18 | TTTGAGACTCTATACATCCTTC | -0.328

Target: STUB1
Assay: as above
Details: shRNA

Row | Sequence | sensor-assay potency score (higher = more potent)
19 | ATAGCTCTCCATCTCCAGCTGG | -0.665
20 | TTGCCACACAGGTAGTCGGGGA | -0.252
21 | TTGCGGTCGTAGGTGATGCCAC | -0.555
22 | TTCCAGCGCTTCTTCTTCGCGA | -0.702
23 | TGCTCCTCGATGTCCTTGCGGT | -0.704
24 | TAGCTCTCCATCTCCAGCTGGC | -0.433
25 | TTCCTCTTCTCATCCACCTGAG | -0.167
26 | TTCGCGATTCGAAGAGCGCTGG | -0.358
27 | TTCAGGTAGCACAAGGCCCGGT | -0.567
28 | TAATACACGGCCACCAGCGGGT | -0.893
29 | TTATTACACAGATAGTGGCGGC | 0.272
30 | TTGAGCTCCTGCGCGCTCGGGC | -0.67

Target: STX12
Assay: as above
Details: shRNA

Row | Sequence | sensor-assay potency score (higher = more potent)
31 | TCTGATAGTAAGCAGCTCGCTG | -0.759
32 | TAACTGTTGCAGATTTTCCTGT | 0.412
33 | TTTTCCTGTAGCTTGCTTGAGT | 0.00107
34 | AAATATCTGATTGACATCCAAA | -1.28
35 | TTTTTGTCTAAAACTATGCATG | -0.984
36 | TTTAATAAGTTCCAAATCCTGC | -0.773
37 | TTGTCTAAAACTATGCATGGAG | -0.297
38 | TTGTGGAGTGTTGTAACTGTTG | -1.19
39 | TTGAGTCCTGCTTAGTTCCTAG | -0.155
40 | TACCCTTCTCTGCACAGCCTGG | -1.07
